This is an account of results in PubChem BioAssay.

This test has as its system glycogen synthase kinase-3 (GSK3A per assay name; protocol says GSK3B). The test can be described thus: GSK3 binders on small-molecule microarrays, primary screen, biochemical, small-molecule microarray, 635 nm fluorescence, GSK3A (AID 1103). Also: the record names both GSK3A and GSK3B. The settings on record: small-molecule microarray binding, fluorescence 635 nm; higher = more signal.
As to `CO[C@H]1COC(=O)CC=C[C@H](C)[C@@H](OC)COC(=O)[C@@H](C)NC(=O)CC=C[C@@H]1C`, the composite z-score worked out at 0.597.
In turn, `CCOC(=O)[C@H](Cc1ccccc1)NC(=O)OC1CC(CCC2CC(CC)=NO2)OC2(CCCC(COC(=O)NCCC(C)C)O2)C1` (stereo partly specified) had a composite z-score of 0.207.
As for `CC(C)CON=C1C[C@@H](O)[C@@H](O)[C@@H]2[C@@H]3C(=O)N(c4ccc(F)cc4F)C(=O)[C@@H]3CC[C@H]12`, the figure is 0.458; as for `CC(C)(C)N1C(=O)[C@H]2[C@H]3[C@H](O)[C@H](O)CC(=NO[C@@H]4O[C@H](CO)[C@@H](O)[C@H](O)[C@H]4O)[C@H]3CC[C@H]2C1=O`, -0.524.
Molecule `COC(=O)C=CCCc1coc(C=CCNC(=O)OC)n1` came in with a composite z-score of 0.643.
As for `Cc1ccc(S(=O)(=O)OC[C@H]2CN3[C@H](c4ccc(Br)cc4)[C@@H](C)CC[C@H]3C(=O)O2)cc1`, the figure is -0.204; as for `CO[C@@H]1COC(=O)[C@@H](C)NC(=O)CC=C[C@@H](C)[C@H](NS(=O)(=O)c2ccc(C)cc2)COC(=O)[C@H](C)NC(=O)CC=C[C@H]1C`, 0.625; as for `COC(=O)[C@H](C)NC(=O)CCC1CC(OC(=O)NCc2ccc3c(c2)OCO3)CC2(CCCC(COC(=O)NCC3CCCCC3)O2)O1` (stereo partly specified), 0.98.
As for `C#CCCCON=C1C[C@@H](O)[C@@H](O)[C@@H]2[C@@H]3C(=O)N(C(C)(C)C)C(=O)[C@@H]3CC[C@H]12`, the figure is -0.656; as for `CCOC(=O)NN=C1C[C@@H](O)[C@@H](O)[C@@H]2[C@@H]3C(=O)N(C(C)(C)C)C(=O)[C@@H]3CC[C@H]12`, 0.666; as for `C[C@H]1COC(=O)[C@@H]2CCCN2C(=O)[C@@H](C)COC(=O)[C@H](Cc2ccccc2)NC1=O`, 0.727.
Molecule `CCOC(=O)NN=C1C[C@@H](O)[C@@H](O)[C@@H]2[C@@H]3C(=O)N(c4cccc(Oc5ccccc5)c4)C(=O)[C@@H]3CC[C@H]12` displayed a composite z-score of 0.176.
`CCOC(=O)C1=NO[C@@]2(C=C(Br)C3(OCCCO3)[C@H]3O[C@H]32)C1`: the composite z-score worked out at 0.827.
As for `CO[C@@H]1COC(=O)[C@H](CCSC)NC(=O)CC=C[C@@H](C)COC(=O)CCC[C@H]1C`, the figure is 1.26; as for `CCOC(=O)[C@H](Cc1ccccc1)NC(=O)CCC1CC(OC(=O)NCc2cccc3ccccc23)CC2(CCCC(COC(=O)NCCC(C)C)O2)O1` (stereo partly specified), -0.448; as for `CC[C@@H](c1ccccc1)n1c(=O)n2n(c1=O)[C@H]1[C@H](O)[C@@H]3O[C@@H]3C(=O)[C@H]1CC2`, 0.417.
As for `CCc1cc2c(nc1CC)CCN(CCC(C)=NO[C@H](C)c1cn([C@H](CO)Cc3ccccc3)nn1)C2`, the composite z-score came to 0.0291.
In turn, `CCOC(=O)[C@H](CC(C)C)NC(=O)CCC1CC(OC(=O)NCc2ccc3c(c2)OCO3)CC2(CCCC(COC(=O)NCC(c3ccccc3)c3ccccc3)O2)O1` (stereo partly specified) gave a composite z-score of 0.206.
`CCOC(=O)CCN1C(=O)[C@H]2[C@H]3[C@H](O)[C@H](O)CC(=NOCC(C)C)[C@H]3CC[C@H]2C1=O` came in with a composite z-score of -0.239.
As for `O=C1[C@H]2[C@H]3[C@H](O)[C@H](O)CC(=NOCc4ccccc4)[C@@H]3CC[C@H]2C(=O)N1C[C@@H]1CCCO1`, the figure is -0.451.
Turning to `CCOC(=O)[C@H](CC(C)C)NC(=O)CCC1CC(OC(=O)NCc2cccc3ccccc23)CC2(CCCC(COC(=O)NCC3CCCCC3)O2)O1` (stereo partly specified), the composite z-score came to 0.941.
`CC(C)=CCCC(C)=CCON=C1C[C@@H](O)[C@@H](O)[C@@H]2[C@@H]3C(=O)N(c4cccc(Oc5ccccc5)c4)C(=O)[C@@H]3CC[C@@H]12`: the composite z-score was -0.112.
As for `O=C1[C@H]2[C@H]3[C@H](O)[C@H](O)CC(=NOC[C@@H](O)COCc4ccco4)[C@H]3CC[C@H]2C(=O)N1c1ccc(F)cc1F`, the composite z-score came out at 0.0894.
As to `COc1ccc(O[C@@H]2[C@H](O)CO[C@H]2C=Cc2ccccc2)cc1`, the composite z-score was -0.0395.
For `COC(=O)[C@@H]1CC[C@H](C)[C@@H](c2ccc(C)cc2)N1C(=O)c1ccc(C=NO[C@@H]2O[C@H](COC(C)=O)[C@@H](OC(C)=O)[C@H](OC(C)=O)[C@H]2OC(C)=O)cc1`, the composite z-score is 0.798.
As for `CO[C@H]1COC(=O)[C@H](C)NC(=O)[C@@H](C)COC(=O)[C@H]2CCCN2C(=O)CC=C[C@H]1C`, the figure is 0.945; as for `CC(C)=CCCC(C)=CCON=C1C[C@@H](O)[C@@H](O)[C@@H]2[C@@H]3C(=O)N(c4ccc(F)cc4F)C(=O)[C@@H]3CC[C@H]12`, 0.349; as for `COc1cc(O)c(C(=O)C=Cc2ccc3c(c2)OCO3)c(OC)c1`, -0.729.
As for `COc1ccc(O[C@H]2C=C[C@@H](c3ccccc3)O[C@@H]2CON=C2[C@H]3CCn4c(=O)n(-c5ccccc5)c(=O)n4[C@H]3[C@H](O)[C@@H]3O[C@H]23)cc1`, the figure is 0.417.
As for `COc1ccc(COC(=O)NN=C2C[C@@H](O)[C@@H](O)[C@@H]3[C@@H]4C(=O)N(Cc5ccccc5)C(=O)[C@@H]4CC[C@H]23)cc1`, the figure is -0.623; as for `CO[C@H]1COC(=O)[C@@H](C)COC(=O)[C@@H](OCc2ccccc2)C=C[C@@H]1C`, -0.227.
For the molecule `COc1ccc(O[C@H]2C=C[C@@H](c3ccccc3)O[C@@H]2CON=C(C)CCN2CCc3nc(-c4ccccc4)c(-c4ccccc4)cc3C2)cc1`, the composite z-score was -0.796.
As for `CCN1C(=O)[C@H]2[C@H]3[C@H](O)[C@H](O)CC(=O)[C@H]3CC[C@H]2C1=O`, the figure is 0.713.
As for `CCCNC(=O)OC[C@H]1O[C@H](CCON=C(C)C)C=C[C@@H]1Oc1ccc(OC)cc1`, the figure is -0.515.
As for `CCOC(=O)NN=C1C[C@@H](O)[C@@H](O)[C@@H]2[C@@H]3C(=O)N(c4ccc(F)cc4F)C(=O)[C@@H]3CC[C@@H]12`, the figure is 0.364; as for `C[n+]1ccc(-c2ccc(CO)cc2)cc1`, -0.435.
